Consider three sequences from publication PMC8384837, “Expanding the binding specificity for RNA recognition by a PUF domain”.

Sequence of PUM1 PUF domain R4-GPS (Q14671 828-1176 N971G/H972P/Q975S): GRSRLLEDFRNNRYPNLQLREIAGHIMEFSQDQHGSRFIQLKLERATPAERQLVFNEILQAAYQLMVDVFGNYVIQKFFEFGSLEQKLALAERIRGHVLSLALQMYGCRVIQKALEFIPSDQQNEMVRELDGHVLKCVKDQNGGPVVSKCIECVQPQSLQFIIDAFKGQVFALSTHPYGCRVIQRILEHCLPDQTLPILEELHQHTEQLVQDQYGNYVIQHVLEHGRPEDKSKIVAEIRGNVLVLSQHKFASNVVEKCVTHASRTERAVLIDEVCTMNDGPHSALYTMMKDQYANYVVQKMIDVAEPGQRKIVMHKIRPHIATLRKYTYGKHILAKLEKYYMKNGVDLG

The target in the assay is PUM1 PUF domain R4-GPS (Homo sapiens, UniProt Q14671 828-1176, N971G;H972P;Q975S). Description: yeast three-hybrid, YBZ-1, SC-Leu-His + 0.5 mM 3-AT, 4 days. The following applies: tags: N-Gal4 AD-HA kept; label: inside an RPR1-promoter hybrid RNA with tandem MS2 sites; ssRNA. In short, it runs like this:
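Sequencing with Illumina followed PCR amplification of the repeat regions from transformants grown four days on SC-Leu (input) or SC-Leu-His + 0.5 mM 3-AT (selection). The transformants were strain YBZ-1 with a LexA–MS2 coat fusion and a HIS3 reporter, carrying Pumilio-1 PUF domain libraries and matching RNA elements. The interaction score is the log change in variant frequency from input to selection, computed in log2 with a pseudocount of 1 for absent variants.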
On to “GGCUAGAACUAGUGGAUCCCCCGGCGCCCGGCGGCUCGAGCCCGGGUAAGUGUAAAUAGUCUGCAUGCCGCCGGGCGCCAUGCCUGCAGGUCGACUCUAGAAAACAUG”, for which the binding signal was 4.4 log2 enrichment (interaction score).

On to “GGCUAGAACUAGUGGAUCCCCCGGCGCCCGGCGGCUCGAGCCCGGGUAAGUGUAUAUAGUCUGCAUGCCGCCGGGCGCCAUGCCUGCAGGUCGACUCUAGAAAACAUG”, for which the binding signal was 2.94 log2 enrichment (interaction score).

As to “GGCUAGAACUAGUGGAUCCCCCGGCGCCCGGCGGCUCGAGCCCGGGUAAGUGUACAUAGUCUGCAUGCCGCCGGGCGCCAUGCCUGCAGGUCGACUCUAGAAAACAUG”, the binding signal was 1.84 log2 enrichment (interaction score).
